Source: PubChem BioAssay (NCATS)
“And” between values parts separate entries of the source, which are not always exact repeats. Equal values may be shown once. Inconclusive results are not listed. The source made the active and inactive calls. The call rests on the fitted dose curve; in most records, active means well fitted inhibition curve with a large enough effect; inconclusive means small, poorly fitted or top-dose-only effect; inactive means flat fitted curve, though single readings scatter. Where a SMILES comes first, the peptide text is derived from it. Bridges are numbered along the chain shown (N, C = ends). [ ]: non-standard residue; d: D form. The star is where a group is joined. ξ: configuration not given here. d(aThr) = C[C@@H](O)[C@@H](N)C(=O)O; ξThr(3R) = C[C@@H](O)C(N)C(=O)O; X3 = CC[C@@H](C)CCCCC(=O)*; dDab = NCC[C@@H](N)C(=O)O

What follows are compounds tested on KB-3-1 (assay: Cytotoxic Profiling of Annotated Libraries Using Quantitative High-Throughput Screening (AID 1296008; further: nearly all actives have a fitted effect of over 60% in size)). Conditions: Five cell lines viability, CellTiter-Glo ATP luminescence, 48-72 h; max response: stronger effect = lower value.
Method in brief: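 Cytotoxicity was measured as CellTiter-Glo ATP luminescence, read after 10 min at room temperature. Compound treatment of the cells lasted 48 or 72 hr at 37 degrees Celsius in a qHTS format.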
On the % scale 0 is the no-effect control and ±100 the full control effect; potency means the concentration at half of the fitted maximal effect.

Structure (SMILES) | max response | Potency
O=C1c2ccccc2CN2C(=O)c3ccccc3CN12 | 1.75% (inactive) | –
CC(O)[C@@H]1NC(=O)[C@H](Cc2ccccc2)NC(=O)[C@H](C(C)O)NC(=O)[C@H](CCCCN)NC(=O)[C@H](Cc2c[nH]c3ccccc23)NC(=O)[C@H](Cc2ccccc2)NC(=O)[C@H](Cc2ccccc2)NC(=O)[C@H](CC(N)=O)NC(=O)[C@H](CCCCN)NC(=O)[C@@H](NC(=O)CNC(=O)[C@H](C)N)CSSC[C@@H](C(=O)O)NC(=O)[C@H](CO)NC1=O (some centres not stated) | -3.89% (inactive) | –
Cc1ccc(S(=O)(=O)O)cc1C | 7.06% (inactive) | –
CC(C)C[C@H](NC(=O)[C@@H](COC(C)(C)C)NC(=O)[C@H](Cc1ccc(O)cc1)NC(=O)[C@H](CO)NC(=O)[C@H](Cc1c[nH]c2ccccc12)NC(=O)[C@H](Cc1cnc[nH]1)NC(=O)[C@@H]1CCC(=O)N1)C(=O)N[C@@H](CCCN=C(N)N)C(=O)N1CCC[C@H]1C(=O)NNC(N)=O | -3.63% (inactive) and -15.5% (inactive) | –
CC(C)OC(=O)Nc1ccc2nc(-c3cscn3)[nH]c2c1 | – | 5.8 µM (active)
CCCCCCCCCCCCCCCCCC(=O)OCC(C)O (configuration not stated) | -14.3% (inactive) | –
NC(=S)NS(=O)(=O)c1ccc(N)cc1 | 5.24% (inactive) | –
CC(C)(C)CC(C)(C)c1ccc(OCCO)cc1 | -16.2% (inactive) | –
CCCCCCCCCCCCCCCCCC[N+](C)(C)CCC[Si](OC)(OC)OC | 8.62% (inactive) | –
CNC(=O)c1c(I)c(C(=O)NCC(=O)Nc2c(I)c(C(=O)O)c(I)c(C(=O)NCCO)c2I)c(I)c(N(C)C(C)=O)c1I | 10% (inactive) | –
CC[C@@H](C)CCCCC(=O)N[C@H](CCN)C(=O)N[C@@H](C(=O)N[C@H](CCN)C(=O)N[C@@H]1CCNC(=O)C([C@@H](C)O)NC(=O)[C@@H](CCN)NC(=O)[C@@H](CCN)NC(=O)[C@@H](CC(C)C)NC(=O)[C@@H](Cc2ccccc2)NC(=O)[C@@H](CCN)NC1=O)[C@@H](C)O (stereo partly drawn) (X3-[dDab][d(aThr)][dDab][dDab][dDab][dF][dL][dDab][dDab][ξThr(3R)]; lactam 4-C) | 15.7% (inactive) | –
OC[C@H]1O[C@@H](O[C@H]2[C@H](O)[C@@H](O)[C@H](O)O[C@@H]2CO)[C@H](O)[C@@H](O)[C@@H]1O | 4.72% (inactive) | –
COC1[C@@H](O[C@@H]2O[C@H](C)[C@@H](O[C@H]3C[C@@](C)(O)[C@H](OC(=O)CC(C)C)[C@H](C)O3)[C@H](N(C)C)[C@H]2O)[C@@H](CC=O)C[C@@H](C)[C@@H](O)/C=C/C=C/C[C@@H](C)OC(=O)C[C@H]1OC(C)=O (some centres not stated) | -19.6% (inactive) | –
CCN(CC)CCC(=O)N1c2ccccc2Sc2ccc(C(F)(F)F)cc21 | 2.13% (inactive) | –
CCCCCCCCCCCCOCCCN | -4.56% (inactive) | –
[O]=[Bi][O][Bi]=[O] | -13.6% (inactive) | –
FCOC(C(F)(F)F)C(F)(F)F | 6.78% (inactive) | –
CCCCCCOC(=O)c1cccnc1 | 6.05% (inactive) | –
CC(C)[C@@H](C)/C=C/[C@@H](C)[C@H]1CC[C@H]2/C(=C/C=C3\C[C@@H](O)CC[C@@H]3C)CCC[C@]12C | 8.4% (inactive) | –

Structure (SMILES) | max response | Potency
C#C[C@]1(O)CC[C@@H]2[C@H]3CCC4=CC(=O)CC[C@H]4[C@H]3C(=C)C[C@@]21CC | 1.8% (inactive) | –
CC1CCCC(C)N1NC(=O)c1ccc(Cl)c(S(N)(=O)=O)c1 (configuration not stated) | 1.28% (inactive) | –
CCCCC/C=C\CCC(=O)N[C@H]1[C@H](Oc2c3cc4cc2Oc2ccc(cc2Cl)[C@@H](O[C@@H]2O[C@H](CO)[C@@H](O)[C@H](O)[C@H]2NC(C)=O)[C@@H]2NC(=O)[C@H](NC(=O)[C@@H]4NC(=O)[C@H]4NC(=O)[C@@H](Cc5ccc(c(Cl)c5)O3)NC(=O)[C@H](N)c3ccc(O)c(c3)Oc3cc(O)cc4c3)c3ccc(O)c(c3)-c3c(O[C@H]4O[C@H](CO)[C@@H](O)[C@H](O)[C@@H]4O)cc(O)cc3[C@@H](C(=O)O)NC2=O)O[C@H](CO)[C@@H](O)[C@@H]1O | -12.7% (inactive) | –
CCOC(=O)c1c[nH]c2cc(OCC(C)C)c(OCC(C)C)cc2c1=O | 5.44% (inactive) | –
CC(C)N1CCN(c2ccc(OC[C@H]3CO[C@](Cn4cncn4)(c4ccc(Cl)cc4Cl)O3)cc2)CC1 | 0.302% (inactive) | –
Cn1nnnc1SCC1=C(C(=O)O)N2C(=O)[C@@H](NC(=O)[C@H](O)c3ccccc3)[C@H]2SC1 | 8.48% (inactive) | –
CN(C)CCC=C1c2ccccc2C(C)(C)c2ccccc21 | -19.1% (inactive) | –
C[C@@](Cc1ccc(O)c(O)c1)(NN)C(=O)O | 2.59% (inactive) | –
CC(=O)NCCCS(=O)(=O)O | 14.2% (inactive) | –
CC1=C(/C=C/C(C)=C/C=C/C(C)=C/C=C/C=C(C)/C=C/C=C(C)/C=C/C2=C(C)C[C@@H](O)CC2(C)C)C(C)(C)C[C@H](O)C1 | -5.35% (inactive) | –
CC(C)CCCCCCc1ccc(O)cc1 | -10.4% (inactive) | –
NC(=O)C1c2ccccc2CCc2ccccc21 | 5.54% (inactive) | –
CC(C)NCC(O)COc1ccccc1-n1cccc1 (configuration not stated) | 24.4% (inactive) | –
Cc1ccc(S(=O)(=O)NCl)cc1 | 2.64% (inactive) | –
OC1OC[C@@H](O)[C@H](O)[C@@H]1O (some centres not stated) | 12.5% (inactive) | –
C=Cc1ccc(S(=O)(=O)O)cc1 | 36.9% (inactive) | –
CC(=O)Nc1ccc(OC(C)=O)cc1 | 6.1% (inactive) | –
CCOC(=S)SSC(=S)OCC | 4.67% (inactive) | –
